Experimental data: PubChem BioAssay

Experiment: P. aeruginosa biofilm formation inhibitors, primary screen, strain PAO1, LB-PBS medium, absorbance 600 nm (AID 1176)
Conditions: P. aeruginosa PAO1 growth/biofilm, A600, 12 h; higher = more signal
Further: test concentration not given here.

z-score, inactive:
[N-]=[N+]=NCc1ccccc1C[C@]1(C(N)=O)COC(c2ccc(OCCCO)cc2)=N1 0.466
C=C(CC1([C@@H](NP(=O)(c2ccccc2)c2ccccc2)[C@H]2C[C@@H]2CCCC)CC1)c1ccccc1 0.812
CC[C@@H]1C=C(C(=O)O)[C@H](c2ccc(Br)cc2)N1S(=O)(=O)c1ccc(C)cc1 -0.116
C=C(CCCC)/C(=C/C[C@H](OC(C)=O)c1ccccc1OCCO)c1cc(C(=O)OC)ccc1OC -0.824
COC(=O)[C@@]1(Cc2ccc(OC)cc2)[C@H]2c3cc(C(=O)N(C)C)n(C)c3C[C@H]2CN1C(=O)c1ccccc1 0.976
CN(C)CCCCCCNC(=O)[C@H]1C[C@H]2C(=O)N[C@@H](CCCCN)C(=O)N2[C@H]1c1cccc(OCCO)c1 0.0346
NC(=O)NCC#Cc1ccc2c(c1)[C@]1(C(=O)N2)[C@H](c2ccccc2OCCO)N2[C@H](c3ccccc3)[C@H](c3ccccc3)OC(=O)[C@H]2[C@@H]1C(=O)Nc1nc2ccccc2s1 2.29
CC1CC/C=C\[C@H]2OC34C=CCN(C(C)(C)C)C(=O)[C@H]3N(CCO)C(=O)[C@@H]4C2C(=O)O1 (some centres not stated) 0.22
C=C(COC)/C(=C/C[C@H](OC(C)=O)c1ccc(CO)o1)c1cc(C(=O)OC)ccc1OC -0.317
CNS(=O)(=O)c1ccc(C)cc1 0.426

Experiment: S. cerevisiae RM11-1a growth modifiers, primary screen, strain RM11-1a, OD600, basal, 24 h (AID 1177);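 further: cultures grown under basal conditions with no added stressor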
Conditions: OD600, 24 h, higher = more signal, called active from +8 up or from −8 down

z-score, inactive:
O=C1NC(=O)C2C1C=CC(C(O)c1cc(C(F)(F)F)cc(C(F)(F)F)c1)N2Nc1ccccn1 (configuration not stated) 0.0176
C=C(/C(=C/C[C@H](OC(C)=O)c1ccccc1OCCO)c1cnc2ccccc2c1)C(C)C 1
COC(=O)[C@H](Cc1ccccc1)N1CC2=C[C@@H](C3CC3)n3c(=O)n(C)c(=O)n3[C@H]2[C@@H]1[C@@H](O)Cc1ccccc1 -0.143
CC(=O)n1cc(C(O)C2C=CC3C(=O)N(c4ccccc4)C(=O)C3N2Nc2ccc([N+](=O)[O-])cc2)c2ccccc21 (configuration not stated) 0.241
CN1C=C(C(=O)OCCS(C)(=O)=O)C(C(=O)OCCS(C)(=O)=O)=CC(c2ccc(CO)cc2)=CC1C1CC1 (configuration not stated) 0.0635
COC(=O)[C@]1(CCC(=O)OC(C)(C)C)N=C(c2ccc(OCCCO)cc2)O[C@@H]1c1ccccc1CN=[N+]=[N-] 1.84
C=CCNC(=O)[C@@H]1[C@H]2C(=O)O[C@H](c3ccccc3)[C@H](c3ccccc3)N2[C@H](c2ccc(OCCO)cc2)[C@@]12C(=O)Nc1ccc(C#CCC(C(=O)OC)C(=O)OC)cc12 2.26
COC(=O)C(CC#Cc1ccc2c(c1)[C@]1(C(=O)N2)[C@H](c2ccc(OCCO)cc2)N2[C@H](c3ccccc3)[C@H](c3ccccc3)OC(=O)[C@H]2[C@@H]1C(=O)N1CCc2cc(OC)c(OC)cc2C1)C(=O)OC 2.97
NC(=O)N1C(=O)C2C(C1=O)C1C=C(c3ccc(CO)cc3)C2C(c2cccs2)N1Cc1cccc(OC(F)(F)F)c1 (configuration not stated) -1.87
C=CCC(OC(C)=O)[C@@H]1[C@@H](N(Cc2ccc(-c3ccccc3)cc2)C(=O)c2cccc3ccccc23)c2cc(OCCCO)ccc2N1C(=O)c1ccc(-c2ccccc2)cc1 (some centres not stated) -0.768
COc1cc(NN2C(C(O)c3ccco3)C=CC3C(=O)N(c4ccccc4)C(=O)C32)cc(OC)c1OC (configuration not stated) 0.178
CC(C)[Si]1(C(C)C)O[C@@H](c2ccccc2)c2cc(-c3ccc(-c4ccc(Cl)c(Cl)c4)o3)nc(-c3ccccc3)c21 -0.282
CCOC(=O)C[C@H]1[C@H](OC(=O)c2ccc(C(=O)c3ccccc3)cc2)[C@@H](NC(=O)c2ccc3ccccc3n2)c2cc(OCCCO)ccc2N1C(=O)c1ccccc1 -0.0492
CC(C)C(O)C1C=CC2C(=O)NC(=O)C2N1Nc1ccc(Cl)cc1Cl (configuration not stated) 1.05
COc1ccc(C#Cc2ccc3c(c2)[C@]2(C(=O)N3)[C@H](C(=O)Nc3nc4ccccc4s3)[C@H]3C(=O)O[C@H](c4ccccc4)[C@H](c4ccccc4)N3[C@@H]2c2ccc(O)cc2)cc1 1.15
COC(=O)[C@@]1(Cc2ccccc2)N=C(c2ccc(OCCCO)cc2)O[C@H]1c1ccccc1 1.47
[N-]=[N+]=Nc1ccccc1[C@H]1OC(c2ccc(OCCCO)cc2)=N[C@@]1(CCS(=O)(=O)c1ccccc1)C(N)=O -0.167
